EBV LMP1 NFkB: EBV LMP1-driven NF-kappaB luciferase reporter inhibitors, primary screen, cell-based, luminescence, single point | LMP1-induced NF-kappaB luciferase reporter cells | inhibition, % at 12.5 µM | AID 504558, 2011 | 0.69% of 350,000 active; in the data active = inhibition above about 41%
LGR2 inh: inhibitors of bursicon-induced LGR2 CRE-luciferase signal, primary screen, cell-based, HEK293, CRE-luciferase reporter, bursicon stimulation; Drosophila bursicon receptor LGR2 (rickets); bursicon-stimulated, 4 h; inhibition, % at 9.99 µM; 0.35% of 380,000 active;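 active = drop in luminescence signal, shown as inhibition above about 50% in the replicate tests, limit read from the data, passing the limit was not always enough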;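 note: agonist challenge used bursicon conditioned medium at about half maximal strength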
TWEAK Fn14 block: inhibitors of TWEAK-Fn14 signaling, primary screen, luciferase reporter cells, uHTS | 2% of 360,000 active | AID 1159606, 2016 | inhibition, % at 10 µM | TWEAK-stimulated Fn14 reporter cells, luciferase luminescence, 8 h; in the data active = inhibition above about 50%
TROY signal inh: inhibitors of TROY-driven NF-kB signaling, primary screen, Q293 LMP1-TROYcd cells, NF-kB luciferase, uHTS | Q293 LMP1-TROYcd NF-kB luciferase reporter, 4 h | inhibition, % at 10 µM | 0.98% of 360,000 active | AID 1347056, 2019;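 active = compounds whose plate-normalised and pattern-corrected inhibition of the luciferase reporter signal at the single screening dose is 50% or more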
PAX8 inh HTS: inhibitors of PAX8-driven TPO luciferase reporter, primary screen, RMG-I cells, single concentration; SteadyGlo, 24 h; 1.2% of 360,000 active; inhibition, % at 12.6 µM;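 active = mean replicate inhibition at least 60% with every replicate also reaching 60%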;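 note: luciferase light reporting Pax8 driven TPO promoter activity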
EWS-Fli inh: EWS/Fli-driven NR0B1 reporter inhibitors, primary screen, A673 cells, NR0B1 luciferase, luminescence, MLPCN library; viability-normalised; inhibition, % at 12.6 µM; 0.67% of 350,000 active; AID 651661, 2012;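 active = mean inhibition of at least 50% after viability correction, with every replicate also passing that limit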;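 note: firefly luciferase signal divided by Alamar Blue viability fluorescence both relative to DMSO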
Large screens that a line does not name were inactive. A selection: hits, their analogues and other compounds. The true share with any hit is near 3.2%.

N#Cc1cccc(-c2ccc(C3[C@H]4CNC[C@@H]3N4Cc3cc(-c4ccccc4)on3)cc2)c1 (stereo partly drawn)	none (no result: EBV LMP1 NFkB, TWEAK Fn14 block, TROY signal inh)
Cc1nc(-c2ccc3c(c2)OCO3)cs1	none (no result: LGR2 inh, EWS-Fli inh)
Cc1cccc(NC(=S)N=Nc2c(O)[nH]c3ccccc23)c1	TWEAK Fn14 block 82.6 (no result: EWS-Fli inh)
COc1ccccc1C#Cc1ccc2c(c1)O[C@@H](CN(C)Cc1ccncc1)[C@H](C)CN([C@H](C)CO)S2(=O)=O	PAX8 inh HTS 99 (no result: EBV LMP1 NFkB, TWEAK Fn14 block, TROY signal inh)
Cn1cc(Cl)c(C(=O)Nc2nc3ccccc3s2)n1	TWEAK Fn14 block 57 (no result: LGR2 inh, PAX8 inh HTS, EWS-Fli inh)
CN1c2ccc(-c3ccccc3)cc2[C@@H]2[C@@H](CCN2C(=O)NC2CCCCC2)[C@@H]1CO	PAX8 inh HTS 81.3 (no result: EBV LMP1 NFkB, TWEAK Fn14 block, TROY signal inh)
Cc1ccc(SCc2cc(=O)[nH]c(SCC(=O)Nc3cc(Cl)ccc3Cl)n2)cc1	TROY signal inh 59
COc1ccccc1C#Cc1ccc2c(c1)O[C@H](CN(C)Cc1ccncc1)[C@@H](C)CN([C@@H](C)CO)S2(=O)=O	PAX8 inh HTS 93 (no result: EBV LMP1 NFkB, TWEAK Fn14 block, TROY signal inh)
COc1cccc(N(C(=O)c2snc(C(N)=O)c2N)C(C(=O)NCC2CCCO2)c2cccs2)c1 (stereo not drawn)	none
CCN(CC)C(=O)c1ccc(S(=O)(=O)N2CCC(c3nc4ccccc4s3)CC2)cc1	none (no result: LGR2 inh, PAX8 inh HTS, EWS-Fli inh)
C[C@H]1CN([C@@H](C)CO)C(=O)Cc2cc(N(C)C)ccc2O[C@@H]1CN(C)S(C)(=O)=O	none (no result: EBV LMP1 NFkB, TWEAK Fn14 block, TROY signal inh)
O=C(COc1ccc(Br)cc1Br)NN1C(=O)c2ccccc2C1=O	none (no result: EBV LMP1 NFkB)
Cc1ccccc1NC1=C/C(=N\S(=O)(=O)c2ccc(C(=O)O)cc2)c2ccccc2C1=O	TWEAK Fn14 block 93.5
COc1ccccc1NC(=O)N1CCCCN2[C@H](C1)[C@H](c1ccc(C#CC3CC3)cc1)[C@@H]2CO	none (no result: EBV LMP1 NFkB, LGR2 inh, TWEAK Fn14 block, TROY signal inh)
O=C(c1ccc(N2CCC3(CC2)OCCO3)c([N+](=O)[O-])c1)N1CCOCC1	none
COc1ccc(S(=O)(=O)Nc2ccc3c(c2)CC(=O)N([C@H](C)CO)C[C@H](C)[C@@H](CN(C)Cc2ccc(Cl)c(Cl)c2)O3)cc1	PAX8 inh HTS 75.3 (no result: EBV LMP1 NFkB, TWEAK Fn14 block, TROY signal inh)
CCc1ccc(S(=O)(=O)/N=C2\C=C(NS(=O)(=O)c3ccccc3)C(=O)c3ccccc32)cc1	none
COCC(=O)Nc1ccc2c(c1)OC[C@H](C)N(C(=O)c1ccccc1)C[C@H](C)[C@H](OC)CN(C)C2=O	none (no result: EBV LMP1 NFkB, TWEAK Fn14 block, TROY signal inh, PAX8 inh HTS)
COc1ccccc1NC(=O)N1CCCCN2[C@H](CO)[C@H](c3ccc(-c4ccc(C)cc4)cc3)[C@H]2C1	PAX8 inh HTS 80.4 (no result: EBV LMP1 NFkB, TWEAK Fn14 block, TROY signal inh)
CCOc1ccc(C(c2c(NC(=O)c3ccco3)sc(C)c2C)N2CCOCC2)cc1 (stereo not drawn)	TWEAK Fn14 block 66.5
COc1cc(C(=O)O/N=C(\N)c2ccccn2)cc(OC)c1OC	none
Cc1ncc(CO)c2c1Oc1nc(-c3ccccc3)nc(SCC(=O)Nc3cccc(O)c3)c1C2	none
CC=Cc1ccc2n(c1=O)C[C@H]1[C@H](CO)[C@@H](C(=O)Nc3ccc(-c4ccccc4)cc3)[C@@H]2N1CC (mixture of isomers)	none (no result: EBV LMP1 NFkB, TWEAK Fn14 block, TROY signal inh)
O=C(Nc1ccc(Cl)cc1)/C(=C/c1cccc(O)c1)c1nc2ccccc2s1	LGR2 inh 86, TWEAK Fn14 block 104, TROY signal inh 83, PAX8 inh HTS 98
O=[N+]([O-])c1ccc(O)c(/C=N/NC(=S)Nc2ccc(Cl)cc2Cl)c1	TWEAK Fn14 block 71
CCC(=O)N1CC[C@H]2[C@@H]1c1cc(C#Cc3ccccc3OC)ccc1N(C)[C@H]2CO	none (no result: EBV LMP1 NFkB, TWEAK Fn14 block, TROY signal inh)
COc1ccccc1NC(=O)N1CCCCN2[C@H](CO)[C@H](c3ccc(-c4cccc(F)c4)cc3)[C@H]2C1	none (no result: EBV LMP1 NFkB, TWEAK Fn14 block, TROY signal inh)
CC(Oc1ccc(Cl)cc1Cl)c1nc(-c2ccc(NC(=O)c3ccccn3)cc2)no1 (stereo not drawn)	TWEAK Fn14 block 53 (no result: PAX8 inh HTS)
CCC(=O)NC(c1ccc(OC)c(OC)c1)c1cc(Cl)c2cccnc2c1O (stereo not drawn)	none (no result: LGR2 inh)
CCCn1c(/C=N/Nc2nc3ccccc3[nH]2)nc2ccccc21	EBV LMP1 NFkB 47.3

High-throughput results (PubChem BioAssay)
